# Reference: PubChem BioAssay AID720604 (Broad Institute, 2013)
# Results with a measured potency or affinity are listed apart. Results filed as inconclusive are left out. Activity calls are given as the source filed them.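 How the source made its calls: active means compound lowering viability with a fitted half-effect dose within twice the top dose in every timed run; inconclusive means timed runs disagree on the call; inactive means inactive in every run, including a rising signal.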
# Assay: HUVEC endothelial cell viability loss, dose response, cytotoxicity control for HRAS target identification, CellTiter-Glo ATP luminescence, 8/24/48 h, dry powder (AID 720604)
row,Structure (SMILES),outcome
1,Cc1onc(C(=O)N2CCN(C(c3ccncc3)c3ccncc3)CC2)c1[N+](=O)[O-],inactive
2,Cc1onc(C(=O)N2CCN(C(c3ccc(Cl)cc3)c3ccc(Cl)cc3)CC2)c1[N+](=O)[O-],inactive
